Experimental data taken from PubChem BioAssay AID504843 (Broad Institute, 2011).
Hit rate of the full screen: of about 1,200 compounds, about 360 (30%) were called active. How the calls were made is not given here. These entries were drawn from the full list. Potency and affinity values are given separately.

Assay: bacterial growth inhibition, dose response, counter-screen, BacTiter-Glo luminescence, cherry-picked samples (AID 504843);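 further: growth measured after 8 h incubation at 30 °C; 0% = median of sample compound wells and -100% = antibiotic control wells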
Settings: BacTiter-Glo ATP luminescence; series mostly up to 15 µM; activity change, negative = inhibition: at the top concentration

Row | SMILES | activity change, negative = inhibition
1 | O=C(CCCc1nc2ccccc2s1)NC1CCOC1=O (stereo not drawn) | 8.2% (inactive)
2 | Cc1cccc(CS(=O)(=O)c2ncc(Cl)c(C(=O)Nc3nnc(C(C)C)s3)n2)c1 | -5.68% (inactive)
3 | Cc1cccc(NC(=O)CN(c2ccc(F)cc2)S(C)(=O)=O)c1 | 14.4% (inactive)
4 | O=C(C[C@H]1C[C@H](C(=O)N2CCOCC2)[C@@]2(CCC3CCCC3)c3[nH]c4cc(-c5ccco5)ccc4c3CCN2C1=O)NCCCn1ccnc1 | -7.23% (inactive)
5 | CC(=O)Nc1ccc(/C=N/N2CCCCC2)cc1 | -9.51% (inactive)
6 | Cc1ccc(/C=C2/C(=N)N3N=C(CC(=O)N4CCCC4)SC3=NC2=O)o1 | 1.5% (inactive)
7 | C=CCN1C(=O)c2ccc(C(=O)N3CCC(C(N)=O)CC3)cc2C1=O | -16.8% (inactive)
8 | CC(NC(=O)c1ccc([N+](=O)[O-])o1)C12CC3CC(CC(C3)C1)C2 (stereo not drawn) | 22.9% (inactive)
9 | CC(C)N1CCc2c(sc(NC(=O)c3ccc(S(=O)(=O)N4CCc5ccccc54)cc3)c2C(N)=O)C1 | -10.4% (inactive)
10 | Cc1ccc2nc(C(=O)O)c(C(=O)O)nc2c1 | -2.68% (inactive)
11 | NC(=O)Cn1c(-c2nonc2N)nc2ccccc21 | 14.1% (inactive)
12 | CC(C)c1nn2c(=O)cc(CSc3ccccc3NC(=O)c3ccccc3F)nc2s1 | -10.6% (inactive)
13 | COc1ccc(-n2c(Cc3cccn3C)nnc2SCC(=O)NCc2ccc(F)cc2)cc1 | -10.8% (inactive)
14 | CC(=O)c1ccc(NC(=O)CSc2nnc(C3CC3)n2C2CC2)cc1 | -7.46% (inactive)
15 | Cc1ccc2cc(CCNC(=O)C(=O)c3c(C)[nH]c4ccccc34)c(=O)[nH]c2c1 | -3.49% (inactive)
16 | O=C(Nc1ccc(F)cc1)Nc1cc(S(=O)(=O)N2CCOCC2)ccc1N1CCCC1 | 4.61% (inactive)
17 | O=C(/C=C/c1ccccc1)Nc1cc(S(=O)(=O)N2CCOCC2)ccc1N1CCCC1 | -3.5% (inactive)
18 | Nc1ccn(CC(=O)N2CCN(c3ccccn3)CC2)c(=O)n1 | -4.25% (inactive)
19 | CC(Sc1ccsc1[N+](=O)[O-])C(=O)N1CCN(c2ccccn2)CC1 (stereo not drawn) | -3.67% (inactive)
20 | COC(CNc1ncnc2sc(-c3ccccc3)cc12)OC | -3.03% (inactive)
21 | O=C(CSc1nnc(-c2cccnc2)o1)Nc1ccc(Cl)cc1 | -0.908% (inactive)

Row | SMILES | activity change, negative = inhibition
22 | Cc1cccc(-c2nnc(-c3cccc(NC(=O)Cc4cccs4)c3)o2)c1 | 9.27% (inactive)
23 | CSc1cccc(NC(=O)CN(C)S(=O)(=O)c2cnc[nH]2)c1 | -5.56% (inactive)
24 | C[C@H](NC(=O)c1nc[nH]c1C(=O)NCCCCCNC(=O)OC(C)(C)C)c1ccccc1 | -1.97% (inactive)
25 | CC1CCN(C(=O)c2[nH]cnc2C(=O)N[C@@H](C)C(=O)OC(C)(C)C)CC1 | 12.1% (inactive)
26 | CCCCCCCN(c1ccccc1)[C@@H]1C[C@H]2CCCC(=O)N3CC[C@@H](C1)[C@@H]23 | 14.7% (inactive)
27 | CCOC(=O)c1c(C)[nH]c(C(=O)N(C)Cc2cccc(OC)c2OC)c1C | 1.41% (inactive)
28 | O=C1CN2C(=Nc3ccc(Br)cc3C2c2ccccc2)CCN1 (stereo not drawn) | -8.09% (inactive)
29 | CC[C@H]1OC(=O)[C@H](C)[C@@H](O[C@H]2C[C@@](C)(OC)[C@@H](O)[C@H](C)O2)[C@H](C)[C@@H](O[C@@H]2O[C@H](C)C[C@H](N(C)C)[C@H]2O)[C@](C)(O)C[C@@H](C)CN(C)[C@H](C)[C@@H](O)[C@]1(C)O | 3.48% (inactive)
30 | O=[N+]([O-])c1ccc(/C=N/n2c(CO)nc3ccccc32)s1 | 8.29% (inactive)
31 | Cc1nn(-c2ccccc2)c2nc3c(cc12)C(=O)CCC3 | -3.6% (inactive)
32 | O=C(CN1CCC(n2nnc3cc(F)ccc32)CC1)NCc1ccco1 | 19.3% (inactive)
33 | Nc1nc2n(n1)C(c1cccc(Br)c1)CC(c1ccccc1)N2 (stereo not drawn) | 16.8% (inactive)
34 | Nc1ccccc1S(=O)(=O)NC1=NCCCCC1 | -0.169% (inactive)
35 | CCOc1ccc(-c2c(C(=O)N/N=C/c3c[nH]c4ccccc34)nnn2-c2nonc2N)cc1 | -17.8% (inactive)
36 | Cc1ccc(NC(=O)c2ncn(CCCNCc3ccccn3)n2)cc1C | 11.9% (inactive)
37 | Cc1ccc(NC(=O)NCc2ccccn2)cc1Cl | 5.48% (inactive)
38 | COc1ccc(CN2CCN(C(=O)C3CCC(CNS(=O)(=O)c4ccccc4)CC3)CC2)c(OC)c1OC (stereo not drawn) | -7.46% (inactive)
39 | Cc1nc2ncnn2c(C)c1CCC(=O)N1CCCCC1 | -5.84% (inactive)
40 | COc1ccc(Nc2cc(C)nc3nc(C)nn23)c(OC)c1 | -1.6% (inactive)
41 | CSc1ccc(NC(=O)N2CCN(c3nc4ccccc4s3)CC2)cc1 | 11.1% (inactive)
42 | O=C(Cn1cc([N+](=O)[O-])cn1)N1CCN(c2ccccc2)CC1 | -8.94% (inactive)

Row | SMILES | activity change, negative = inhibition
43 | COCCC1CCCCN1C(=O)c1cccc(OC2CCN(S(C)(=O)=O)CC2)c1 (stereo not drawn) | 5.98% (inactive)
44 | CCN1CCN(CCCNc2ncnc3nc[nH]c23)CC1 | -22.4% (inactive)
45 | C1=C(CCNc2ncnc3c2cnn3-c2ccccc2)CCCC1 | 9.72% (inactive)
46 | COc1ccc(-c2c(-c3cc(OC)cc(OC)c3)n(C)c3ccc(-c4ccc(S(N)(=O)=O)cc4)cc23)cc1 | 4.16% (inactive)
47 | CC(C)c1ccc(C(=O)CN2C(=O)NC3(CCc4ccccc43)C2=O)cc1 (stereo not drawn) | 23.7% (inactive)
48 | Cc1nc(Cl)c(C(=O)NCc2ccccc2)c(C)c1Cl | -15% (inactive)
49 | C#CCOCCOCCOCCNc1nc(N2CCN(C(=O)Cn3cc(CC(C)O)nn3)CC2)nc(N2CCN(C(=O)[C@H](CCCCN)n3cc(CCCC)nn3)CC2)n1 (stereo partly drawn) | 17.3% (inactive)
50 | O=C(C1CCCO1)N1CCN(c2c3c(nc4cc(-c5ccc(F)cc5)nn24)CCC3)CC1 (stereo not drawn) | -10.4% (inactive)
51 | Nc1nc(CN2CCCCC2)cs1 | -6.99% (inactive)
52 | Nc1nc(NCC2CCCO2)nc(Nc2cccc(Cl)c2)c1[N+](=O)[O-] (stereo not drawn) | -11.3% (inactive)
53 | O=C(NCc1ccccc1)C(=O)NCC1OCCN1S(=O)(=O)c1ccc([N+](=O)[O-])cc1 (stereo not drawn) | -9.98% (inactive)
54 | COC(=O)c1ccc(Cl)cc1NC(=O)/C=C/c1ccc(C)o1 | -1.54% (inactive)
55 | CC(NC(=O)c1ccc([N+](=O)[O-])cc1[N+](=O)[O-])c1ccc(-c2ccccc2)cc1 (stereo not drawn) | -11.2% (inactive)
56 | O=C(Nc1ccc(F)cc1)C1CC(=O)N(Cc2ccco2)C1 (stereo not drawn) | -1.25% (inactive)
57 | O=C(Cn1nc(C(F)(F)F)c2c1CCCC2)NCc1ccco1 | 13.5% (inactive)
58 | CN(Cc1cn[nH]c1-c1ccc(-c2ccccc2)cc1)CC1CCOCC1 | 3.47% (inactive)
59 | COc1ccc2c(c1)c1c3n2CCN(C)C3=NCC1 | 7.69% (inactive)
60 | CC(C)C(C(=O)NC1CCCC1)N(CC1CCCO1)C(=O)CNS(=O)(=O)c1ccccc1 (stereo not drawn) | 12.5% (inactive)
61 | CCCCC(=O)N(c1ccc(C)c(C)c1)C1C=CS(=O)(=O)C1 (stereo not drawn) | -16.1% (inactive)
62 | COc1ccccc1N(CC(=O)NC1CCCC1)C(=O)c1csnn1 | -23.1% (inactive)
63 | COc1cc(CNc2ccc3[nH]c(=O)[nH]c3c2)ccc1OCC(=O)NC(C)(C)C | -22.4% (inactive)
